The record followed here is PubChem BioAssay AID1053188 (Broad Institute, 2014).

By inhibition is commonly meant the change of the read-out against control, counted positive when it falls.

Values joined by “and” are separate entries in the source; they are usually repeats but may differ in a detail not shown here. Equal values may be shown once. In all, about 83,000 compounds went through this assay and about 780 (0.94%) were called active. Only a selection was taken, and actives are over-represented in it overall. A number with no mark means an inactive call.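 The calls were made as follows: active = mean inhibition of at least 50% with a set share of replicates also reaching that level; inconclusive = no clear call, values can overlap the other calls; inactive = the rest.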

A short description of the assay: CD40 pathway blockade in BL2 B cells – cell-based, luciferase reporter, single point, primary screen (AID 1053188).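 Also: 0% = neutral control wells and 100% = IKK inhibitor VII at 50 µM.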 The note with it: BL2 NF-kB luciferase reporter, CD40L-induced, 4 h, hits give high values; at 10 µM unless noted. A general note: A reporter such as luciferase makes a cellular process visible.
As for `COc1ccc(S(=O)(=O)N2CCOCC2)cc1NC(=O)CSc1cc(C)ccc1C`, the inhibition was 2.01%. In the case of `O=C(NC1=CC(=O)c2ccccc2C1=O)c1ccccc1` it was 97.7% (active); in that of `COc1ccc(NC(=O)N2CCCC(c3nc(-c4ccc(F)cc4)no3)C2)cc1` (stereo not drawn), -2.8%; in that of `O=C(NNC(=O)C1CCN(c2ncccn2)CC1)c1ccccc1`, 16.9%. With `O=C(CSc1ccccc1)Nc1cccc(S(=O)(=O)N2CCCCC2)c1`, the inhibition was -2.87%. In the case of `COc1cc(OC)cc(C(=O)N[C@H](C(=O)NNC(=O)c2ccc(Br)cc2)C(C)C)c1` it was -11.4%.

Take `COc1cccc(NC(=O)CN(C)CC(=O)Nc2ccc3c(c2)CCC3)c1`: the inhibition was 8.15%. With `CC1Cc2ccccc2N1S(=O)(=O)c1cccc(C(=O)NCC(c2ccco2)N2CCCC2)c1` (stereo not drawn), the inhibition was 8.41%. As for `CC(=O)c1cc(C#N)c(N2CCCCC2)nc1C`, the inhibition was 12.8%. Consider `Cc1noc(C)c1S(=O)(=O)Nc1ccc2c(c1)C(=O)N([C@@H](C)CO)C[C@@H](C)[C@H](CN(C)C(=O)Nc1cccc3ccccc13)OCCCC[C@H](C)O2`, for which the inhibition is 8.4% [at 25 µM]. As to `O=C(COC(=O)c1ccncc1)Nc1ccc2c(c1)OCO2`, the inhibition is -1.31%.

As for `CN(c1nc2ccccc2n2c(-c3ccco3)nnc12)S(=O)(=O)c1ccccc1`, the inhibition is 1.82%. Consider `O=C(COC(=O)c1ccc2c(c1)OCCO2)NCc1ccccc1Cl`, for which the inhibition was -15%.

As for `C/C=C/c1cnc2c(c1)C(=O)N([C@@H](C)CO)C[C@@H](C)[C@@H](CN(C)C(=O)C1CCOCC1)O2`, the inhibition is -23% [at 25 µM]. For `O=C(COC(=O)c1ccccc1)c1ccc2c(c1)OCCO2`, the inhibition was 101% (active). As for `Cc1cc(C(=O)Cn2cnc3cc([N+](=O)[O-])ccc3c2=O)c(C)n1CC1CCCO1` (stereo not drawn), the inhibition was 0.959%.

Regarding `N/C(=N\OC(=O)Cc1ccc([N+](=O)[O-])cc1)c1ccccn1`, the inhibition is 64.7% (active). For the compound `CN1CCC(N(C)C(=O)c2ccc(Cl)c(S(=O)(=O)Nc3ccc(Cl)cc3)c2)CC1`, the inhibition is -2.41%.

In the case of `Cn1c(N)cc(-c2ccc(F)cc2)c(C#N)c1=O`, the inhibition was 4.59%. As for `O=C(Cc1ccc(Cl)cc1)c1ccccc1`, the figure is -54.5%.

For the compound `CCOc1ccc(NC(=O)NNC(=O)c2ccc(Cl)cc2Cl)cc1`, the inhibition was 10.3%. With `CC(C)C[C@H](NC(=O)Nc1cccc(C(F)(F)F)c1)C(=O)O`, the inhibition was 17.4%. Regarding `Cc1onc(-c2ccccc2)c1-c1nnc(COC(=O)c2ccc(N(C)C)cc2)o1`, the inhibition was 27.4%. Take `O=C(Cn1cnc([N+](=O)[O-])n1)NCCc1ccccc1`: the inhibition was -4.08%. As for `COc1ccc(NS(=O)(=O)c2ccc(N3CCOCC3)c(NC(=O)/C=C/C(=O)O)c2)cc1`, the figure is 2.43%. Turning to `N#C[C@@H]1[C@H](c2ccc(C#Cc3cccc(F)c3)cc2)[C@@H](CO)N1C(=O)C1CCCC1`, the inhibition was 60.3% (active). As to `Cc1ccc2c(c1)c1ncn(CCC3=CCCCC3)c(=O)c1n2C`, the inhibition is -13.8%. In the case of `Cc1cc([N+](=O)[O-])nn1CC(=O)Nc1ccc(Cc2ccncc2)cc1`, the inhibition is -4.38%.

As to `O=C(c1cc(-c2ccco2)nc2ccccc12)N(Cc1nnc(-c2ccc(Cl)cc2)o1)C1CC1`, the inhibition is 50.6% (active). `c1ccc(CNCc2ccc(CNCc3ccccc3)cc2)cc1`: the inhibition is -8.05%.

Regarding `COc1ccc(CCNC(=O)CN(c2ccccc2)S(=O)(=O)c2ccccc2)cc1`, the inhibition was 11.3%. `CC[C@H]1CN2CCc3cc(OC)c(OC)cc3[C@@H]2C[C@@H]1C[C@H]1NCCc2cc(OC)c(OC)cc21`: the inhibition was 89.6% (active). On to `COc1ccc(CNC(=O)CN2CCC(n3nnc4cc(F)ccc43)CC2)cc1`, for which the inhibition was -0.322%.

As to `Cc1cc(C(=O)COC(=O)C2CC2)c(C)n1-c1ccc(F)cc1`, the inhibition is 79.9% (active). As for `O=C(Nc1ccc(N2CCCCC2)cc1)c1cc(S(=O)(=O)N2CCOCC2)ccc1F`, the figure is -16.8%; as for `O=C(Nc1ccccc1)Nc1nc2ccccc2s1`, -102%; as for `CCC1CCC2(CC1)NC(=O)N(CC(=O)Nc1ccc(OC)cc1)C2=O` (stereo not drawn), -0.377%. Turning to `CCOc1ccc(C(=O)CCN2CCOCC2)cc1`, the inhibition is 3.31%.

As to `C[C@@H]1CC=CC[C@H](c2ccc(F)cc2)NC(=O)[C@@H](Cc2ccccc2)N(C)C(=O)c2ccccc2O1` (mixture of isomers), the inhibition was 53.9% [at 25 µM] (active). For the compound `O=C(Nc1ccccn1)C1CCN(S(=O)(=O)c2ccc3c(c2)OCCO3)CC1`, the inhibition was -48.7%. On to `CCOC(=O)COc1nc(C)cc(C(F)(F)F)c1C#N`, for which the inhibition is 7.91%. In the case of `O=C(C[C@H]1C=C[C@@H](NC(=O)c2cnccn2)[C@H](CO)O1)NCc1ccccc1F` it was 3.55% [at 25 µM]. Take `O=C(NC1CC1)c1ccc(-c2ccccc2)cc1`: the inhibition was -88.4%.

Take `O=C1COc2ccc(C(=O)COC(=O)c3ccccc3Cl)cc2N1`: the inhibition was -59.8%. `O=C(Oc1ccc(-c2nc(-c3ccccn3)no2)cc1)c1ccccc1`: the inhibition is 49.6% (active). Turning to `CC(C)NC(=O)N(C)C[C@H]1OCc2ccccc2-c2c(n(C)c3ccccc23)C(=O)N([C@H](C)CO)C[C@@H]1C`, the inhibition is -3.58%. For the compound `Cc1ccc(OCCCC(=O)Nc2ccc3c(c2)OCCO3)cc1`, the inhibition was 8.39%. In the case of `COCC(=O)N1CC2(CN(S(C)(=O)=O)C2)c2c(n(C)c3cc(OC)ccc23)[C@@H]1CO` it was 2.58% [at 25 µM]; in that of `CN(C)C(=O)c1ccc(-c2ccc(C3[C@@H]4CN(C(=O)Nc5ccccc5)C[C@H]3N4)cc2)cc1` (stereo partly drawn), 8.08% [at 25 µM]; in that of `C[C@@H]1CN([C@@H](C)CO)C(=O)c2cc(C#CCc3ccccc3)cnc2O[C@@H]1CN(C)C(=O)C1CCOCC1`, 65% [at 25 µM] (active). On to `CCC(=O)N1[C@@H](CO)[C@@H](c2ccc(C3=CCCC3)cc2)C12CN(C(=O)COC)C2`, for which the inhibition was -9.07% [at 25 µM].

For the compound `CCn1cc(-c2cc(C(=O)O)on2)c(C)n1`, the inhibition is 8.77%. On to `CS(=O)(=O)N1CCN(CC(=O)NC2CCCC2)CC1`, for which the inhibition is 4.72%. On to `CCOc1ccc(S(=O)(=O)NCCC(=O)N2CCCCCCC2)cc1`, for which the inhibition was 7.35%. Take `COc1ccc(NC(=O)Nc2ccc3c(c2)C(=O)N([C@@H](C)CO)C[C@H](C)[C@H](CN(C)Cc2ccc(C(F)(F)F)cc2)OCCCC[C@H](C)O3)cc1`: the inhibition is 8.72%. As to `Cc1ccc(-c2ccccc2[C@H]2[C@@H](C#N)N(c3ncc(-c4ccccc4)s3)[C@@H]2CO)cc1`, the inhibition was 50.1% [at 25 µM] (active). As for `O=C(Nc1ncccc1O)c1ccc(S(=O)(=O)N2CCCC2)cc1`, the inhibition was -13.1%. Turning to `COc1ccc(NC(=O)c2cc3nc(-c4ccccc4)cc(C)n3n2)cc1OC`, the inhibition was -3.33%.

For the compound `CC(C)(Oc1ccc(Cl)cc1)C(=O)OCC(=O)NCCc1ccc(S(N)(=O)=O)cc1`, the inhibition is 11.6%. Take `COc1cc(C(=O)Nc2ncccc2C)ccc1OCC(=O)N1CCOCC1`: the inhibition was 6.83%. In the case of `Cc1ccc(S(=O)(=O)Nc2ccc3c(c2)C(=O)N([C@@H](C)CO)C[C@@H](C)[C@H](CN(C)C(=O)Nc2cccc4ccccc24)OCCCC[C@H](C)O3)cc1` it was 9.18%. For the compound `CS(=O)(=O)N1[C@@H](C#N)[C@H](c2ccc(C#CC3CCCCC3)cc2)[C@@H]1CO`, the inhibition was -1.7%. As to `CN(C)CCCN(C(=O)c1ccc(S(=O)(=O)N2CCCCCC2)cc1)c1nc2cc3c(cc2s1)OCCO3`, the inhibition is -0.778%. For `O=C(OCC(=O)N1CCCC1=O)c1cc(S(=O)(=O)N2CCOCC2)ccc1Cl`, the inhibition was 17.8%. In the case of `Cc1cccc(-c2ccccc2[C@@H]2[C@H](C#N)N(c3ncc(-c4ccccc4)s3)[C@H]2CO)c1` it was -6.41% [at 25 µM]. Take `Oc1c(Cl)cc(Cl)c(Cl)c1Cc1c(O)c(Cl)cc(Cl)c1Cl`: the inhibition was 90.9% (active).

With `Cn1cnc(S(=O)(=O)N2CCCCN3[C@@H](CO)[C@@H](c4ccc(C#CC5CCCC5)cc4)[C@@H]3C2)c1`, the inhibition is 2.82% [at 25 µM]. For the compound `O=C(Nc1nnc(Cc2ccccc2)s1)c1cnccn1`, the inhibition is -14%.

In the case of `CC(C)N(C(=O)CN1CCN(S(=O)(=O)c2ccc(Br)s2)CC1)C(C)C`, the inhibition was 3.09%.

With `Cc1cc(C)c2nc(N3CCC(C(=O)NCCN4CCOCC4)CC3)sc2c1`, the inhibition is -16.5%.

On to `CN(Cc1ccc2nsnc2c1)Cc1nc(Cc2cccc(F)c2)no1`, for which the inhibition was 3.82%. For `N#C[C@@H]1[C@H](c2ccccc2-c2ccccc2)[C@H](CO)N1c1ncc(-c2ccccc2)s1`, the inhibition was -4.27% [at 25 µM]. Consider `Cc1cccc(-n2c(=O)c3c(C)c(C)sc3n(CC(N)=O)c2=O)c1`, for which the inhibition is 0.549%. As for `CC(C)NC(=O)N(C)C[C@H]1Oc2ccc(NS(C)(=O)=O)cc2C(=O)N(C)C[C@@H]1C`, the inhibition was 0.384%. In the case of `C[C@@H]1CC=CC[C@@H](c2ccccc2)NC(=O)[C@H](C)N(C)C(=O)c2ccccc2O1` (mixture of isomers) it was 8.95% [at 25 µM]. For `O=C(COC(=O)c1ccc(Oc2ccccc2)cc1)Nc1nnc(-c2ccccc2)o1`, the inhibition was -10.4%.

With `O=C(COC(=O)c1ccccn1)NNC(=O)c1ccc([N+](=O)[O-])cc1`, the inhibition was 0.903%. As for `C/C=C/c1ccc(C2[C@H]3CNC[C@@H]2N3CC2CCOCC2)cc1` (stereo partly drawn), the inhibition was 9.41%.

With `C/C=C/c1cccc(-c2nc(C(=O)NCCN3CCCC3)cc3c2[C@@H](CCO)N([S@](=O)C(C)(C)C)C3)c1`, the inhibition was -2.95%. With `Cc1ccc(NC(=O)c2ccco2)cc1`, the inhibition was -36.5%. Consider `O=C(COc1ccccc1)Nc1ccc(C(=O)N2CCCC2)cc1`, for which the inhibition is -10.1%. In the case of `CN1C(=O)c2cc(NC(=O)c3cccc(F)c3)ccc2OC[C@@H]2O[C@@H](CC(=O)NCC3CCCCC3)CC[C@H]21` it was 28.6% [at 25 µM] and 23.2% [at 25 µM]; in that of `Cc1nnsc1C(=O)N/N=C/c1ccccc1Cl`, 25%.

Consider `c1ccc(C(=NNc2nc3ccccc3s2)c2ccccn2)cc1`, for which the inhibition is 72.5% (active). With `O=C(Nc1ccc([N+](=O)[O-])cc1)OCCc1ccccn1`, the inhibition was -49.3%. As for `O=C(Nc1ccc2c(c1)OCCO2)C1CCCC1`, the figure is 97.3% (active).

Consider `Cc1ccc(S(=O)(=O)c2ccc(Oc3ccccc3)cc2)cc1`, for which the inhibition was 1.57%. Take `Cc1ccc(/C([O-])=C(/C(=S)NCc2ccco2)[n+]2ccccc2)cc1[N+](=O)[O-]`: the inhibition is 4.58%.
